# Results filed as inconclusive are left out. A call without a number means that no potency is given here. Activity calls are given as the source filed them. Calls follow the shape of the dose curve; as a rule, active = well fitted curve in the direction sought with a large enough effect; inconclusive = small, poorly fitted or top-dose-only effect, or another doubt; inactive = no such curve, though single readings can be large; an effect the other way counts as inactive or inconclusive.
# Assays:
# [1] = target: Methanococcus maripaludis chaperonin (MmCpn) (UniProt Q6LX38); assay: High-Throughput Screening for Modulators of Cytosolic Chaperonin Activity: MmCpn Primary Screen (AID 488978);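 also: 50 nM MmCpn enzyme hydrolysing 30 µM ATP at 37 °C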
# Sequence of Methanococcus maripaludis chaperonin (MmCpn) (Q6LX38 1-543): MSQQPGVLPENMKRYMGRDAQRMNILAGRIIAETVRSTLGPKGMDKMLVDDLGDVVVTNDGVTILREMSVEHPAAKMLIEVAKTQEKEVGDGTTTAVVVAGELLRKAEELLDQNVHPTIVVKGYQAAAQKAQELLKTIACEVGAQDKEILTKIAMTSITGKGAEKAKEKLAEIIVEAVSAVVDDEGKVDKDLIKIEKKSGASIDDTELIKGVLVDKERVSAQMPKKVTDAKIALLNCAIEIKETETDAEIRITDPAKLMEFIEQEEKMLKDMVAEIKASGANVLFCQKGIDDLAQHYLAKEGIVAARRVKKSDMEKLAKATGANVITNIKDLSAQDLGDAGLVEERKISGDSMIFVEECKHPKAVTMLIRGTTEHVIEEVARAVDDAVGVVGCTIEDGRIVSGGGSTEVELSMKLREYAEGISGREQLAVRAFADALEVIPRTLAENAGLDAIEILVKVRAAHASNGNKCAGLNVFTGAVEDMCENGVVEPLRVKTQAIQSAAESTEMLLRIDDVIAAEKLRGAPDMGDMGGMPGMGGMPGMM
# In short: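 Measures ATPase turnover of the M. maripaludis chaperonin (50 nM final) against 30 uM ATP over 10 min at 37C, with compound added 5 min beforehand at room temperature. ADP is quantified by HTRF immunodetection.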
# [2] = target: Transient receptor potential cation channel subfamily V member 1 (Homo sapiens) (UniProt Q8NER1); assay: HTS Assay for Compounds that Act as Enhancers of the Vanilloid Receptor 1 (AID 488979)
# Sequence of Transient receptor potential cation channel subfamily V member 1 (Homo sapiens) (Q8NER1 whole entry, looked up): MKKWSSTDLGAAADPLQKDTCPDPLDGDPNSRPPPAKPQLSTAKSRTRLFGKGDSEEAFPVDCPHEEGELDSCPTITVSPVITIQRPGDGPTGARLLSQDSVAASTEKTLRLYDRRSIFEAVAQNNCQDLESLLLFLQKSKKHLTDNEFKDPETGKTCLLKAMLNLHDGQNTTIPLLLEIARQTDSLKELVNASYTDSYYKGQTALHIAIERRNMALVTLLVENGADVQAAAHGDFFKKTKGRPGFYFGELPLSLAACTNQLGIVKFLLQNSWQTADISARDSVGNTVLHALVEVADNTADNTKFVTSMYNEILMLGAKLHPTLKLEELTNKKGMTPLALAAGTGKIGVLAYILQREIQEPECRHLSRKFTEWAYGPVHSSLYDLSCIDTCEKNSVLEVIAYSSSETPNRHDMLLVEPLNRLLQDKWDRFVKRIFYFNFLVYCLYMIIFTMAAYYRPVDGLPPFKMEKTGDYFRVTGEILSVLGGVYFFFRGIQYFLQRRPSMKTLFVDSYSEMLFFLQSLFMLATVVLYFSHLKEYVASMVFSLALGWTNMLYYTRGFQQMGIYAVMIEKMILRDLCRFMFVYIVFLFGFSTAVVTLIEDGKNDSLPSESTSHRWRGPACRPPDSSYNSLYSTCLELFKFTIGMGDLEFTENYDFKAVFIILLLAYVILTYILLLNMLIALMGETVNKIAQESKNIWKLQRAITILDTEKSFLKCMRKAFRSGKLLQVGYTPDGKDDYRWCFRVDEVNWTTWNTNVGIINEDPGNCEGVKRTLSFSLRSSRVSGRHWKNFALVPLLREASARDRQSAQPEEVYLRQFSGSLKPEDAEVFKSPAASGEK
# In short: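 TRPV1 cells loaded with Fluo-8 calcium dye; compound added and Ca2+ signal (ex 480/em 520 nm) followed 3 min, then capsaicin at EC20 added and read 2 more min to detect enhancement.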
# [3] = target: Thyrotropin receptor (Homo sapiens) (UniProt P16473); assay: qHTS Assay for Antagonists of the Thyroid Stimulating Hormone Receptor (AID 488980); also: series mostly up to about 58 µM
# Sequence of Thyrotropin receptor (Homo sapiens) (P16473 whole entry, looked up): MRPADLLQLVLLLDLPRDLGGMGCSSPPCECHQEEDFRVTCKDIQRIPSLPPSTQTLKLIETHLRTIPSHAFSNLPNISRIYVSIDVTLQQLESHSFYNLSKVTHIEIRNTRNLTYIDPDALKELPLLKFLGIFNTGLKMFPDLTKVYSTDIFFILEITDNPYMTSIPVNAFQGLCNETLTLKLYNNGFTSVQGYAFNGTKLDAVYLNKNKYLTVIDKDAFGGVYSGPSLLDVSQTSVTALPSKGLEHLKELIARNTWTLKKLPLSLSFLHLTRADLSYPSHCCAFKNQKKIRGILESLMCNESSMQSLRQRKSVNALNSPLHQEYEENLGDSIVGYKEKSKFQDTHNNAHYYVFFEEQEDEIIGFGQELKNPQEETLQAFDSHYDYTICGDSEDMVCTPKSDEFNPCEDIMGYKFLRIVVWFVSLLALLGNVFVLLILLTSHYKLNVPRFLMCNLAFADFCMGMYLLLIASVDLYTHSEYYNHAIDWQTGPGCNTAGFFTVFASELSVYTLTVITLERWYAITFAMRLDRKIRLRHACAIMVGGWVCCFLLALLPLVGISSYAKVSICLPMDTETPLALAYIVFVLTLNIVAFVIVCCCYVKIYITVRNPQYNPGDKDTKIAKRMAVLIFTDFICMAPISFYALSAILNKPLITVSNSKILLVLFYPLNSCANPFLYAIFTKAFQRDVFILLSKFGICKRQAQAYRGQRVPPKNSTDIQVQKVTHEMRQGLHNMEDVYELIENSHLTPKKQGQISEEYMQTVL
# In short: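 Cells expressing human TSHR (HEK293) are dispensed in HBSS/HEPES containing 70 uM RO 20-1724, compound is added, then TSH at EC80 (4 nM final). Antibody in lysis buffer follows, 30 minutes at room temperature before HTRF detection.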
# [4] = target: D(1A) dopamine receptor (Homo sapiens) (UniProt P21728); assay: HTS Assay for Allosteric Agonists of the Human D1 Dopamine Receptor: Primary Screen for Agonists (AID 488981); also: potency is read from the fitted curve at half-maximal effect
# Sequence of D(1A) dopamine receptor (Homo sapiens) (P21728 whole entry, looked up): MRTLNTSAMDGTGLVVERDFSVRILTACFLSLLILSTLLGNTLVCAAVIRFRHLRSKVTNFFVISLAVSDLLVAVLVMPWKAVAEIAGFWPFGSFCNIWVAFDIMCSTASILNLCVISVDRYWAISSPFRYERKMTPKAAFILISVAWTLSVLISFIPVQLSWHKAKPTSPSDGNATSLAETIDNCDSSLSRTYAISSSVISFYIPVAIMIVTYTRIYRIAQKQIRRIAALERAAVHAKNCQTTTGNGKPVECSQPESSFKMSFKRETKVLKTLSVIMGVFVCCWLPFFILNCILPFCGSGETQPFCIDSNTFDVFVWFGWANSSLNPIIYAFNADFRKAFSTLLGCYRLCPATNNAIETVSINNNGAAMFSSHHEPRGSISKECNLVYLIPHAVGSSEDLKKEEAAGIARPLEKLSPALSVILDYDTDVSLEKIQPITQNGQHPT
# In short: (§1)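 Tetracycline-induced HEK293 Trex D1 cells with forced coupling to calcium, loaded with no-wash calcium dye; kinetic fluorescence read 180 s after compound addition for agonism, then a further 180 s after an EC20 dopamine challenge for potentiation.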
# [5] = target: D(1A) dopamine receptor (Homo sapiens) (UniProt P21728); assay: HTS Assay for Allosteric Agonists of the Human D1 Dopamine Receptor: Primary Screen for Potentiators (AID 488982); also: potency is read from the fitted curve at half-maximal effect
# In short: as §1
# [6] = target: D(1A) dopamine receptor (Homo sapiens) (UniProt P21728); assay: HTS Assay for Allosteric Agonists of the Human D1 Dopamine Receptor: Primary Screen for Antagonists (AID 488983);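 also: calcium flux response to an EC80 dopamine challenge measured with no-wash dye; nearly all actives have a fitted effect of over 65% in size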; also: potency is read from the fitted curve at half-maximal effect
# In short: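 Calcium flux readout, no-wash dye, inducible HEK293 T-REx D1 line (force-coupled). Compound added after 10 s baseline, 180 s kinetic read; then dopamine at EC80, further 180 s read.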
# [7] = Validation screen for small molecules that induce genotoxicity in human embryonic kidney (HEK293T) cells expressing luciferase-tagged ELG1 (AID 493106); also: potency is read from the fitted curve at half-maximal effect
# In short: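 qHTS format; 2,000 HEK293T ELG1-luc cells/well; 23 nL compound via pin tool; 16 hr, 37 °C/5% CO2; ONE-Glo, 30 min RT; luminescence read.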
# [8] = target: ATPase family AAA domain-containing protein 5 (Homo sapiens) (UniProt Q96QE3); assay: Validation screen for small molecules that inhibit ELG1-dependent DNA repair in human embryonic kidney (HEK293T) cells expressing luciferase-tagged ELG1 (AID 493107); also: nearly all actives have a fitted effect of over 70% in size; also: potency is read from the fitted curve at half-maximal effect
# Sequence of ATPase family AAA domain-containing protein 5 (Homo sapiens) (Q96QE3 whole entry, looked up, the tested form may be a part): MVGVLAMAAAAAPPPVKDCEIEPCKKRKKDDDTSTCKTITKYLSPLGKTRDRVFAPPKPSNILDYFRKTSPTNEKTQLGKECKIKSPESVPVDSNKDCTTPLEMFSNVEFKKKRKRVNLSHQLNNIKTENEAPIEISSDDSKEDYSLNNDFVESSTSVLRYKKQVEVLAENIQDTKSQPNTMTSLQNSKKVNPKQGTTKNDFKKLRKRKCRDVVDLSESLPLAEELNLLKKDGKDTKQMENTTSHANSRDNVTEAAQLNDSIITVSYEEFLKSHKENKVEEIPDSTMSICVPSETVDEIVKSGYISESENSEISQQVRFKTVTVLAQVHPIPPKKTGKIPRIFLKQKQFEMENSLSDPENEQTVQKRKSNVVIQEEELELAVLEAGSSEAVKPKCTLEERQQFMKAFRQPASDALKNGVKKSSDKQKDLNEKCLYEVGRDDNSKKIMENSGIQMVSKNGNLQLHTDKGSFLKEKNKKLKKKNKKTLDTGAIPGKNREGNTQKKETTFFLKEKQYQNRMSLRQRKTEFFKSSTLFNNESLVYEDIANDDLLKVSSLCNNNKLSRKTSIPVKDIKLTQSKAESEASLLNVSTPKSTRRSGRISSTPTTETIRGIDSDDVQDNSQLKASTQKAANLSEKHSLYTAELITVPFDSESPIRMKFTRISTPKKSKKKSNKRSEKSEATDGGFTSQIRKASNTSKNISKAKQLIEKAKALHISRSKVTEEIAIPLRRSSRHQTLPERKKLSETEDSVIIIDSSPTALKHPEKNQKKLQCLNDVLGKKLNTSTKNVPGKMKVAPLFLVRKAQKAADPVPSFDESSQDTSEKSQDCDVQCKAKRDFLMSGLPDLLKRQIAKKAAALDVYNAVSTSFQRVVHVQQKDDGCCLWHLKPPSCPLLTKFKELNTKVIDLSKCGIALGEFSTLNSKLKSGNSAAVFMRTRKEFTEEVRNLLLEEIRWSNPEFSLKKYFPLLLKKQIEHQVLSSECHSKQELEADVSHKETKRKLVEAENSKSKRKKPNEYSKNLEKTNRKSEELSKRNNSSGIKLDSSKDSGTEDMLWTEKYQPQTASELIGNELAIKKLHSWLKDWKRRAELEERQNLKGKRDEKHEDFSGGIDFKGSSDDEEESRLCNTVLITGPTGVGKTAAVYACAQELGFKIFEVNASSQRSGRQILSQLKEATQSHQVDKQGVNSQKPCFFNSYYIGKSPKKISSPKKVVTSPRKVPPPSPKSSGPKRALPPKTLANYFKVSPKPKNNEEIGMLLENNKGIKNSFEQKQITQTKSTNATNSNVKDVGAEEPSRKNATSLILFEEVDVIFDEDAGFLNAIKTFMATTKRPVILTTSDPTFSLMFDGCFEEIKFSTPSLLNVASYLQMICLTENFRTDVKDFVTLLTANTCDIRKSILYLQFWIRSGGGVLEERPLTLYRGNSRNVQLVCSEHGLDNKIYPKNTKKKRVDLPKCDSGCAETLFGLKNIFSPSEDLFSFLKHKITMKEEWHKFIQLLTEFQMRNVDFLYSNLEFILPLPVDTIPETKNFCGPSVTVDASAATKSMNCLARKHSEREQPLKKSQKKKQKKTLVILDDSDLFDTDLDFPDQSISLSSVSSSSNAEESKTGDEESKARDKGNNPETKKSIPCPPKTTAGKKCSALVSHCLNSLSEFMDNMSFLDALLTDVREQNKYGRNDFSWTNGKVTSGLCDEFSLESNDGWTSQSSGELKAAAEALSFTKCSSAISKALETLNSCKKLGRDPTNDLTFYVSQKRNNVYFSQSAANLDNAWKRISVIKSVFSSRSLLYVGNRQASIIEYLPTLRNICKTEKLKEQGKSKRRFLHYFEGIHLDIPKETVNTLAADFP
# In short: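 ELG1-luciferase HEK293T reporter; 5-fluorouridine + compound/DMSO, 16 hr, 37 °C, 5% CO2; ONE-Glo 30 min RT; luminescence read, qHTS format.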
# [9] = target: Tyrosyl-DNA phosphodiesterase 1 (Homo sapiens) (UniProt Q9NUW8); assay: Confirmation Assay for Inhibitors of Tyrosyl-DNA Phosphodiesterase (TDP1) (AID 489007); settings: recombinant human TDP1 enzymatic activity, dose-response; also: potency is read from the fitted curve at half-maximal effect; nearly all actives have a fitted effect of over 40% in size
# In short: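 AlphaScreen read-out: streptavidin donor and anti-FITC acceptor beads (10 ug/ml) bind intact substrate, so Tdp1 removal of tyrosine-FITC lowers signal. Enzyme 1 nM, substrate 15 nM, 5 min reaction at room temperature after 15 min compound preincubation.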
# [10] = target: ATP-dependent 6-phosphofructokinase (Trypanosoma brucei brucei) (UniProt O15648); assay: qHTS Assay to Find Inhibitors of T. brucei phosphofructokinase: hit validation (AID 492961);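 also: luminescence reports ADP formed as PFK phosphorylates fructose-6-phosphate with ATP; series mostly up to about 51 µM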
# Sequence of ATP-dependent 6-phosphofructokinase (Trypanosoma brucei brucei) (O15648 whole entry, looked up): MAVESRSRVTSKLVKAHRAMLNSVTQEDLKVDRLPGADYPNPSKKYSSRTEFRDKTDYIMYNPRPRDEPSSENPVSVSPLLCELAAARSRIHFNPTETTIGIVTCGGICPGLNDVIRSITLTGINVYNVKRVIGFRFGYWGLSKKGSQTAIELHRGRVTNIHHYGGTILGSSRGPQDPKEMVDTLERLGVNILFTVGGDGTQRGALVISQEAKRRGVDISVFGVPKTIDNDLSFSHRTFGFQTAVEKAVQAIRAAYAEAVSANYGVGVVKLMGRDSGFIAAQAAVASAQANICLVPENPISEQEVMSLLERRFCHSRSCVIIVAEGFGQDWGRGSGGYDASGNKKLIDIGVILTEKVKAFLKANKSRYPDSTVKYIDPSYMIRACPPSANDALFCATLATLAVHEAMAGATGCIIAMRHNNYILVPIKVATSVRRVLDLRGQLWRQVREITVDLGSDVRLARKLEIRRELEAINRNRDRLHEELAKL
# In short: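 Compounds titrated; %activity normalized to 0x and 1x enzyme controls, curve-fitted. Readout: ADP-Glo luminescence after 45 min room-temperature reaction of 1.25 nM PFK, 0.1 mM ATP, 0.5 mM F6P, pH 8.0.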
Structure (SMILES),outcome [1],outcome [2],outcome [3],Potency [4],Potency [5],Potency [6],Potency [7],Potency [8],Potency [9],Potency [10]
COc1cc(CC(C)N)c(OC)cc1I (stereo not given),inactive,inactive,inactive,inactive,inactive,inactive,inactive,–,–,–
C[C@H](Cc1ccc2c(c1)OC(C(=O)O)(C(=O)O)O2)NC[C@H](O)c1cccc(Cl)c1,inactive,inactive,inactive,inactive,inactive,inactive,inactive,–,–,–
CCCCCCCCCCCCCC(=O)O[C@@H]1[C@@H](C)[C@@]2(O)[C@@H](C=C(CO)C[C@@]3(O)C(=O)C(C)=C[C@@H]23)C2C(C)(C)[C@@]21OC(C)=O (stereo not given in full),inactive,inactive,inactive,inactive,–,inactive,0.0041 µM (active),–,–,–
CC(Cc1ccc(OCC(=O)O)cc1)NCC(O)c1cccc(Cl)c1 (stereo not given),inactive,inactive,inactive,inactive,inactive,inactive,inactive,–,–,–
CN1CCC(c2c[nH]c3ccc(O)cc23)CC1,inactive,inactive,–,inactive,inactive,6.31 µM (active),inactive,–,–,–
Cc1sc2ccccc2c1CC1=NCCN1,inactive,inactive,inactive,inactive,inactive,10 µM (active),inactive,–,–,–
COc1ccc2[nH]cc(CCN)c2c1,inactive,inactive,inactive,inactive,–,inactive,inactive,inactive,–,–
C[N+](C)(C)CC#CCOC(=O)Nc1cccc(Cl)c1,inactive,inactive,inactive,inactive,inactive,inactive,inactive,–,–,–
C[N+]1(C)CCOC(O)(c2ccc(-c3ccc(C4(O)C[N+](C)(C)CCO4)cc3)cc2)C1 (stereo not given),inactive,inactive,inactive,inactive,inactive,inactive,inactive,–,–,–
CCCN(CCC)C1CCc2cccc(O)c2C1 (stereo not given),inactive,inactive,inactive,inactive,inactive,inactive,inactive,inactive,–,–
CN(C(=O)Cc1ccc(Cl)c(Cl)c1)C(CN1CCCC1)c1cccc(OCC(=O)O)c1 (stereo not given),inactive,inactive,inactive,inactive,inactive,inactive,inactive,inactive,–,–
CN(N=O)c1ccc(O)c(O)c1,inactive,inactive,inactive,inactive,inactive,inactive,inactive,inactive,–,–
NC(=O)CI,inactive,inactive,inactive,inactive,–,inactive,inactive,–,–,–
CCCN(CCC)[C@H]1CCc2c(F)ccc(O)c2C1,inactive,inactive,inactive,inactive,inactive,inactive,inactive,inactive,–,–
CCCN(CCC)CCc1ccc(O)c(O)c1,inactive,inactive,inactive,inactive,inactive,1.78 µM (active),inactive,inactive,–,–
Clc1cc(I)cc(Cl)c1NC1=NCCN1,inactive,inactive,inactive,inactive,inactive,inactive,inactive,inactive,–,–
NC(C(=O)O)c1cc(=O)[nH]o1 (stereo not given),inactive,inactive,inactive,inactive,–,inactive,inactive,inactive,–,–
CCN(CCCl)Cc1ccccc1Br,inactive,inactive,inactive,inactive,inactive,–,inactive,inactive,–,–
NCCCP(=O)(O)O,inactive,inactive,inactive,inactive,inactive,inactive,inactive,–,–,–
c1ccc2c(N3CCNCC3)cccc2c1,inactive,inactive,inactive,inactive,–,–,inactive,inactive,–,–

Structure (SMILES),outcome [1],outcome [2],outcome [3],Potency [4],Potency [5],Potency [6],Potency [7],Potency [8],Potency [9],Potency [10]
Oc1ccc2c3c1O[C@H]1c4oc5ccccc5c4C[C@@]4(O)C(C2)N(CC2CC2)CCC314 (stereo not given in full),inactive,inactive,inactive,inactive,inactive,inactive,inactive,–,–,–
NC(Cc1cc(O)c(O)cc1O)C(=O)O (stereo not given),inactive,inactive,–,inactive,inactive,inactive,inactive,inactive,4.47 µM (active),–
COc1ccc2c(c1)C13CCCCC1C(C2)N(C)CC3 (stereo not given),inactive,inactive,inactive,inactive,inactive,inactive,inactive,inactive,–,–
C/C(O)=C(\C#N)C(=O)Nc1cc(Br)ccc1Br,inactive,inactive,inactive,inactive,inactive,inactive,inactive,–,–,–
C[N+]1(C)CCN(c2ccccc2)CC1,inactive,inactive,inactive,inactive,–,inactive,inactive,inactive,–,–
CP(=O)(O)C1=CCNCC1,inactive,inactive,–,inactive,inactive,inactive,inactive,–,–,–
C[N+]1(C)C2CCC1CC(OC(=O)c1c[nH]c3ccccc13)C2 (stereo not given),inactive,inactive,inactive,inactive,inactive,inactive,inactive,–,–,inactive
NNC(=O)c1ccc(O)cc1,inactive,inactive,inactive,inactive,–,inactive,inactive,inactive,–,–
C=CCN1CC[C@]23c4c5ccc(O)c4O[C@@H]2/C(=N/N=C2\CC[C@@]4(O)C6Cc7ccc(O)c8c7[C@@]4(CCN6CC=C)[C@@H]2O8)CC[C@@]3(O)C1C5,inactive,inactive,inactive,inactive,–,inactive,inactive,–,–,–
C[C@@H]1O[C@H](C[N+](C)(C)C)CS1,inactive,inactive,inactive,inactive,–,inactive,inactive,–,–,–
NC(=O)c1cc(N2CC2)c([N+](=O)[O-])cc1[N+](=O)[O-],inactive,inactive,inactive,inactive,inactive,inactive,inactive,inactive,–,–
Cc1[nH]c2ccc(O)cc2c1CCN,inactive,inactive,inactive,inactive,inactive,inactive,inactive,–,–,–
CC(C)NP(=O)(NC(C)C)OP(=O)(NC(C)C)NC(C)C,inactive,inactive,inactive,inactive,inactive,inactive,inactive,inactive,–,–
C[N+](C)(C)CCOC(=O)CBr,inactive,inactive,–,inactive,inactive,inactive,inactive,–,–,–
CC12NC(Cc3ccccc31)c1ccccc12 (stereo not given),inactive,inactive,inactive,inactive,–,inactive,inactive,–,–,–
c1ccc2cc(CC3=NCCN3)ccc2c1,inactive,inactive,–,inactive,inactive,inactive,inactive,–,–,inactive
COc1ccc(OC)c(C(O)C(C)N)c1 (stereo not given),inactive,inactive,inactive,inactive,inactive,inactive,inactive,inactive,–,–
NC(N)=NOCC[C@H](N)C(=O)O,inactive,inactive,inactive,inactive,inactive,inactive,inactive,inactive,–,–
C=CCN1CCC23c4c5ccc(O)c4O[C@H]2C(=O)CC[C@@]3(O)C1C5 (stereo not given in full),inactive,inactive,inactive,inactive,–,inactive,inactive,inactive,–,inactive
CCn1cnc2c(Nc3cccc(Cl)c3)nc(N[C@@H]3CCCC[C@@H]3N)nc21,inactive,–,inactive,–,–,inactive,inactive,4.61 µM (active),–,–

Structure (SMILES),outcome [1],outcome [2],outcome [3],Potency [4],Potency [5],Potency [6],Potency [7],Potency [8],Potency [9],Potency [10]
CC(=O)OCC1=C(C(=O)O)N2C(=O)[C@@H](NC(=O)CCC[C@@H](N)C(=O)O)[C@H]2SC1,inactive,–,–,inactive,–,inactive,inactive,–,–,–
Clc1ccc(N2CC3CCC(C2)N3)nn1,inactive,–,–,inactive,inactive,inactive,inactive,inactive,–,–
CC(C)(C)c1o[nH]c(=O)c1CC(N)C(=O)O (stereo not given),inactive,–,–,inactive,–,inactive,inactive,–,–,–
CN1CCc2cccc(Cl)c2CC1,inactive,–,–,inactive,inactive,2.51 µM (active),inactive,inactive,–,–
O=C1CC[C@@]2(O)C3Cc4ccc(O)c5c4C2(CCN3CC2CC2)[C@H]1O5 (stereo not given in full),inactive,–,inactive,inactive,–,inactive,inactive,inactive,–,–
N#C/C(=C/c1ccc(O)c(O)c1)C(N)=S,inactive,–,–,inactive,0.517 µM (active),inactive,–,–,–,–
CC(N)Cc1c[nH]c2ccc(OCc3cccs3)cc12 (stereo not given),inactive,–,inactive,–,inactive,inactive,inactive,inactive,–,–
O=[N+]([O-])/C=C/c1ccc2c(c1)OCO2,inactive,–,–,inactive,inactive,–,inactive,20.6 µM (active),–,–
Oc1ccc2c3c1O[C@H]1c4[nH]c5ccccc5c4C[C@@]4(O)C(C2)N(CC2CC2)CCC314 (stereo not given in full),inactive,–,–,inactive,inactive,inactive,inactive,–,–,–
O=C(O)c1cc[c]([Hg][Cl])cc1,inactive,–,–,inactive,inactive,inactive,inactive,–,56.2 µM (active),–
CO[C@H]1CC=C2CCN3CCC4=C(CC(=O)OC4)[C@]23C1,inactive,–,–,inactive,inactive,inactive,inactive,inactive,–,–
CC(C)[C@@]1(NC(=O)[C@@H]2C[C@@H]3c4cccc5[nH]cc(c45)C[C@H]3N(C)C2)O[C@@]2(O)[C@@H]3CCCN3C(=O)[C@H](Cc3ccccc3)N2C1=O,inactive,–,–,inactive,inactive,5.62 µM (active),inactive,–,–,–
C=CCN1CCc2cccc3c2[C@H]1Cc1ccc(O)c(O)c1-3,inactive,–,–,0.794 µM (active),inactive,0.398 µM (active),inactive,–,–,–
CCCC[N+]1(C)C2CC(OC(=O)[C@H](CO)c3ccccc3)CC1C1OC12 (stereo not given in full),inactive,–,–,inactive,inactive,inactive,inactive,–,–,–
C=CCN(C1=NCCN1)c1c(Cl)cccc1Cl,inactive,–,–,inactive,inactive,inactive,inactive,inactive,–,inactive
NCCc1c[nH]c2ccc(C(N)=O)cc12,inactive,–,inactive,inactive,–,inactive,inactive,inactive,–,–
C[C@@H]1O[C@@H](O[C@H]2C[C@@H](O)[C@]3(CO)[C@@H]4C(CC[C@]3(O)C2)[C@@]2(O)CC[C@H]([C@@H]3COC(=O)C3)[C@@]2(C)C[C@H]4O)[C@H](O)[C@H](O)[C@H]1O (stereo not given in full),inactive,–,–,inactive,inactive,inactive,inactive,–,–,–
CC(C)(C)c1cc(C=C(C#N)C#N)cc(C(C)(C)C)c1O,inactive,–,–,inactive,inactive,–,inactive,2.31 µM (active),–,–
C=CCN1C[C@@H](C)N([C@H](c2ccc(C(=O)N(CC)CC)cc2)c2cccc(OC)c2)C[C@@H]1C,inactive,–,inactive,inactive,–,inactive,inactive,inactive,–,–
